In the library only some 13% were active in any assay of this set; here they are far more common.
ALDH1A1 inh – qHTS Assay for Inhibitors of Aldehyde Dehydrogenase 1 (ALDH1A1); Purified ALDH1A1, NADH fluorescence, propionaldehyde substrate; AID 1030, 2008; 220,000 tested, 7.3% active; Potency, µM (series often up to 75.3 µM), for inactives: at the top dose activity, negative = inhibition, hits mostly inhibitors; Aldehyde dehydrogenase 1A1 (Homo sapiens), P00352; active means well fitted inhibition curve with a large enough effect, not every such curve was filed as active; inconclusive means small, poorly fitted or top-dose-only effect, or another doubt; inactive means no such curve, though single readings can be large or run the other way;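 further: potency means the concentration at half of the fitted maximal effect; plate controls were no enzyme wells and a reference inhibitor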
Target sequence (P00352 whole entry, looked up): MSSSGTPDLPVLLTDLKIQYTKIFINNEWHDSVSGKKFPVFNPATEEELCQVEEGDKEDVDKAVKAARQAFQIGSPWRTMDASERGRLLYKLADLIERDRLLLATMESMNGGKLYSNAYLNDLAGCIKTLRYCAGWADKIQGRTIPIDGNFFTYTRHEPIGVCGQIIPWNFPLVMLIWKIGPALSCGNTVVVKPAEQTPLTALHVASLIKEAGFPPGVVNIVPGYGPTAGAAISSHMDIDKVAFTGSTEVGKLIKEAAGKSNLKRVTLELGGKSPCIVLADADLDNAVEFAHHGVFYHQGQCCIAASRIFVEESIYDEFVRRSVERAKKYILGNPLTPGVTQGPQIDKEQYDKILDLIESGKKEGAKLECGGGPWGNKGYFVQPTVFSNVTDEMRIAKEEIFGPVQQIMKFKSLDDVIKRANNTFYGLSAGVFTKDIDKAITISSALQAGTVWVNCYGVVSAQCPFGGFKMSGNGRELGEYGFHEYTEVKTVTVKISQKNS
Lamin A splicing – qHTS Assay for Modulators of Lamin A Splicing. HeLa LMNA splicing GFP/RFP minigene ratio, 48 h. Potency, µM (highest dose often 46.1 µM), inactives show at the top dose ratio change, negative = inhibition, most hits filed as inhibitors. 200,000 tested, 0.01% active. AID 1487, 2009; active means well fitted inhibition curve with a large enough effect in the signal ratio, with a control signal flat, not every such curve was filed as active; inconclusive means small, poorly fitted or top-dose-only effect, or effect the other way, or a change in a side signal; the % refers to the signal ratio; further: potency means the concentration at half of the fitted maximal effect; on the % scale 0 is the no-effect control and ±100 the full control effect
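S3 HeLa stable clones carrying a lamin A-EGFP splicing minigene plus DsRed2 were seeded at 600 cells/well in Opti-MEM with 2% FBS, pin-dosed and incubated 48 h at 37°C. Acumen cytometry (488 nm) gave the GFP/RFP total-intensity ratio.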
Sfp inh – qHTS Assay for Inhibitors of Bacillus subtilis Sfp phosphopantetheinyl transferase (PPTase); 310,000 tested, 3.5% active; Biochemical Sfp PPTase activity, qHTS; Potency, µM, for the others: largest response in the series, negative = inhibition, hits mostly inhibitors; AID 1490, 2009;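 further: the enzyme is Sfp with the accession as filed and its product quenches rhodamine fluorescence; potency means the concentration at half of the fitted maximal effect; 0% = enzyme reaction without inhibitor and -100% = no enzyme wells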
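Buffer: 50 mM Hepes-Na pH 7.6, 10 mM MgCl2, 0.01% Nonidet P-40, 0.01% BSA. Enzyme 15 nM, pre-exposed to compound 15 min; substrates then added and fluorescence change tracked over 30 min.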
KDM4E inh – qHTS Assay for Inhibitors of Human Jumonji Domain Containing 2E (JMJD2E) | Lysine-specific demethylase 4E (Homo sapiens), B2RXH2 | JMJD2E catalytic domain, FDH-coupled NADH fluorescence (FDH is formaldehyde dehydrogenase) | Potency, µM (titrated, usually from 57.1 µM), for the others: top-dose activity change, negative = inhibition, hits mostly inhibitors | 230,000 tested, 1.6% active; active means well fitted inhibition curve with a large enough effect, not every such curve was filed as active; inconclusive means small, poorly fitted or top-dose-only effect, or another doubt; inactive means no such curve, though single readings can be large or run the other way;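 further: potency means the concentration at half of the fitted maximal effect; 0% = wells with enzyme and -100% = buffer wells without enzyme; nearly all actives have a fitted effect of over 50% in size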
miR-21 reporter – qHTS Assay for Modulators of miRNAs and/orActivators of miR-21 | HeLa miR-21 FLuc reporter, luciferase, 48 h | Potency, µM (highest dose often 38.3 µM), inactives show at the highest dose activity change, positive = activation, most hits filed as activators | 340,000 tested, under 10 active;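 further: % of control where 0% means no effect; miR-21 action dims this reporter so a rising signal means less miR-21 action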
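HeLa cells endogenously expressing miR-21, stably carrying CMV-driven firefly luciferase with a downstream miR-21 binding site, 2000 cells/well. Titrations up to approximately 40 uM, 48 hours; luciferase luminescence read.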
G9a block – qHTS Assay for Inhibitors of Histone Lysine Methyltransferase G9a; Histone-lysine N-methyltransferase EHMT2 (Homo sapiens), Q96KQ7; G9a H3K9 monomethylation, AlphaScreen, 2 h; Potency, µM (highest dose often 102 µM), for the others: at the highest dose activity, negative = inhibition, hits mostly inhibitors; 350,000 tested, 8.8% active; AID 504332, 2011; further: potency means the concentration at half of the fitted maximal effect; on the % scale 0 is the no-effect control and ±100 the full control effect; nearly all actives have a fitted effect of over 75% in size
Target sequence (Q96KQ7 913-1193 limits assumed): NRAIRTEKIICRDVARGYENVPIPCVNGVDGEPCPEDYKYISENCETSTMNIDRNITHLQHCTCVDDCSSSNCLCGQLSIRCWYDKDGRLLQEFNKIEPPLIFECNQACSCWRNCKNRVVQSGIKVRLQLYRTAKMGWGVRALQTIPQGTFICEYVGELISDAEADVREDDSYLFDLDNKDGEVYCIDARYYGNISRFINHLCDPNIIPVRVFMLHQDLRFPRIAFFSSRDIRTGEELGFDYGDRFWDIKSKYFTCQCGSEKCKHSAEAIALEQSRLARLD
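Enzyme 20 nM + cpd, 15 min RT; add b-H3K9 pep 500 nM / SAM 20 uM; 2 h RT; anti-H3K9me1 Ab 0.5 ug/mL + SA donor / anti-rabbit acceptor beads 20 ug/mL each, 10 min; AlphaScreen read.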
* = called active by the depositor; u = inconclusive; x = not tested or not shown; ! = a repeat was not active; [ ] = dose if it differs, or a comment. Unless noted, the call rests on the fitted dose curve; in most records, active means well fitted curve in the direction sought with a large enough effect; inconclusive means small, poorly fitted or top-dose-only effect, or another doubt; inactive means no such curve, though single readings can be large; an effect the other way counts as inactive or inconclusive.

SMILES | ALDH1A1 inh | Lamin A splicing | Sfp inh | KDM4E inh | miR-21 reporter | G9a block
Cc1cc(/C=C2/SC(=S)N(c3ccc([N+](=O)[O-])cc3)C2=O)c(C)n1-c1cccnc1 | 1.26µM* | u | -26.8% | -28.0% | 6.9% | 10µM*
Cc1sc2nc(C3CC3)nc(NCCNS(C)(=O)=O)c2c1C | 31.6µM* | u | 3.2% | -6.8% | -32.7% | 3.0%
CC1=C(C(=O)OCC(Cl)(Cl)Cl)N2C(=O)C(NC(=O)Cc3ccccc3)C2SC1 (stereo not given) | u | x | u | 2.7% | -1.8% | 39.8µM*
CCOc1ccc(NC(=O)Cn2c(=O)n(CCCCC(=O)NCCc3ccc(Cl)cc3)c(=O)c3ccccc32)cc1 | x | x | x | x | -1.0% | 1.3%[59 µM]
O=C1/C(=C/c2ccccc2Cl)SC(=S)N1CCCC(=O)N(CCO)c1ccccc1 | x | x | -22.4% | x | 20.5% | 20µM*
Cc1ccc(C(=O)N2CCc3cc(CNS(=O)(=O)c4cccs4)ccc32)cc1 | x | -4.7%[46 µM] | x | x | 11.4% | 9.6%[59 µM]
Cc1cc(C)c(S(=O)(=O)NCC(=O)NCc2ccco2)c(C)c1 | 6.2% | x | 13.9% | -3.1% | -1.9% | 3.6%[59 µM]
Cc1oc2c(cc(NS(=O)(=O)c3ccc4c5c(cccc35)C(=O)N4)c3ccccc32)c1C(=O)OC(C)C | u | u | -27.0% | u | -15.2% | 20µM*
CCOc1ccc2nc(N3CCCC(C(=O)Nc4ccccc4CC)C3)sc2c1 (stereo not given) | x | x | x | x | -3.6% | 3.8%[59 µM]
CCOc1cc(N2CCOCC2)c(OCC)cc1NC(=O)CN1CCCC1 | u | -10.7% | u | 25.1µM* | -3.1% | 3.16µM*
COCCN(C(=O)CSc1nnc(Nc2ccccc2F)s1)c1c(N)n(Cc2ccccc2)c(=O)[nH]c1=O | 1.3% | -0.8% | 24.5% | -0.2% | -11.2% | 14.1µM*
CCOC(=O)CNC(=S)n1cnc(N)n1 | 31.6µM* | u | 17.8µM* | -7.8% | -2.1% | 6.1%
CCCCCCn1cnc2c(oc3nc4c(cc32)CCCC4)c1=O | 3.55µM* | -6.8% | 6.3% | -4.6% | -36.7% | -10.4%[59 µM]
O=C(CCN1C(=O)/C(=C/c2ccccc2Cl)SC1=S)NNC(=O)c1ccccc1O | x | x | 50.1µM* | x | -5.1% | -7.1%
Cc1ccc(-n2c(C)cc(C(=O)CSc3nncs3)c2C)cc1 | 5.5% | u | u | u | -2.3% | u
O=C(COc1ccc([N+](=O)[O-])cc1)Nc1ccc(NC(=O)c2ccccc2)cc1 | x | x | -3.7% | x | -6.6% | u
COc1ccc2cc(CCNC(=O)c3ccco3)c(=O)[nH]c2c1 | x | x | 12.8% | x | -44.1% | 44.7µM*
Cn1cnnc1SCC(=O)Nc1ccc(Cl)c(S(=O)(=O)N2CCOCC2)c1 | -1.6% | -2.6%[46 µM] | 14.5% | -1.6% | -0.9% | 4.2%
Cc1ccc(S(=O)(=O)NNc2ccccc2)c(C)c1 | 7.08µM* | -15.7% | 17.8µM* | 5.1% | -9.8% | 1µM*
CC1=C(C(=O)O)N2C(=O)[C@@H](NC(=O)C(N)C3=CCC=CC3)[C@H]2SC1 (stereo not given in full) | -12.6% | -14.1% | x | 22.4µM* | x | 11.9µM*!
Cc1cn(C)c(CC(=O)NCc2ccc(F)cc2)c1C(=O)O | x | -9.3%[46 µM] | x | x | -5.8% | 16.1%[59 µM]
COc1cc(NC2CCCCC2O)c2nc(-c3ccc(Cl)cc3)ccc2c1 (stereo not given) | x | x | u | 22.4µM* | -31.4% | 11.3%
CC1CCN(S(=O)(=O)c2ccc(N/N=C(/C#N)C(N)=O)cc2)CC1 | 1.7% | 5.3% | 2.3% | 6.1% | -5.4% | 6.3%[2.33 µM]
CN(CC(=O)Nc1ccccc1Cl)C(=O)Cn1cc(C(F)(F)F)cc(Cl)c1=O | x | x | x | x | x | 44.7µM*
CCc1ccc(NC(=O)C(=O)NCC(c2cccnc2)N2CCN(C)CC2)cc1 (stereo not given) | x | u | x | x | 2.1% | 15.8µM*
SMILES | ALDH1A1 inh | Lamin A splicing | Sfp inh | KDM4E inh | miR-21 reporter | G9a block
CN(C)c1cccc2c1c(NC(=O)Nc1ccc(Cl)cc1Cl)nn2C | -3.5% | u | -6.0% | -6.0% | 3.2% | -9.6%
Cc1nc2nc(SCC(=O)O)nn2c(C)c1Cc1ccccc1Cl | -5.9% | x | -28.1% | -12.1% | 0.5% | 28.2µM*
CC1(C)CC(NNCCC#N)=CC(=[N+]2CCCC2)C1 | u | x | -16.3% | 0.8% | 4.4% | 39.8µM*
CCc1ccc2[nH]c(=O)c(C(c3nnnn3CCOC)N3CCN(c4ccc(F)cc4)CC3)cc2c1 (stereo not given) | u | -1.1% | 17.8µM* | u | 1.4% | u
CCC(Oc1ccccc1)C(=O)Nc1ccc(C)c(S(=O)(=O)N2CCOCC2)c1 (stereo not given) | x | x | x | x | x | 7.1%[0.501 µM]
Cn1c(=O)c2c(nc(CN3CCC(C(N)=O)CC3)n2Cc2c(F)cccc2Cl)n(C)c1=O | u | -2.5% | 13.2% | -0.9% | -11.9% | -9.4%
COc1ccc(C)cc1NC(=O)CSc1nnc(-c2ccco2)n1N | -2.3% | -5.0% | 8.4% | 5.8% | 2.0% | 7.3%[12.7 µM]
O=c1/c(=C/c2ccc(O)cc2)sc2nc3cc(Br)cnc3n12 | 20µM* | x | u | -3.2% | -19.6% | 10µM*
Cc1cc(SCC(=O)Nc2c(C)n(C)n(-c3ccccc3)c2=O)nc2ccccc12 | x | x | -0.7% | x | 0.2% | 0.8%
CN(CC(CC(=O)Nc1nncs1)c1ccccc1)S(=O)(=O)c1ccccc1 (stereo not given) | 8.91µM* | -7.9% | -4.6% | -8.7% | 1.7% | u
COc1ccc(S(=O)(=O)NNC(=O)c2sccc2-n2cccc2)cc1 | 2.82µM* | -5.4%[46 µM] | 5.3% | -3.5% | -9.6% | -11.5%
COc1ccc(CC2=CC(=O)c3ccccc3C2=O)cc1 | x | x | 25.1µM* | x | u | x
Cc1cccc(Nc2nc(N)c([N+](=O)[O-])c(N3CCCC(C)C3)n2)c1 (stereo not given) | u | u | 5.9% | 3.3% | 19.8% | 39.8µM*
Cc1ccc(/C=N/NC(=O)C(C)Oc2cccc3ccccc23)o1 (stereo not given) | x | x | 56.2µM* | x | -5.6% | 20µM*
Cc1ccc2[nH]c(=O)c(CN(Cc3nnnn3Cc3ccccc3)C3CCCC3)cc2c1 | 20µM* | 0.6% | -25.0% | u | -2.4% | 8.91µM*
OCC[C@@H]1C[C@@H](O)[C@H](O)[C@@]2(CCc3ccccc3O2)O1 | x | x | 8.4% | x | -0.8% | 22.1%
CC1=CC(c2ccc(Cl)cc2)n2nc(NC(=O)c3ccccc3)nc2N1 (stereo not given) | u | -7.2% | -8.3% | u | 1.1% | 14.1µM*
Cc1nc(C2CCC3C4CCC5=CC(=O)CC[C@]5(C)C4CC[C@]23C)cs1 (stereo not given in full) | x | x | 79.4µM* | -3.8% | 4.8% | -1.7%[12.7 µM]
CCSc1nnc(NC(=O)C(C(F)(F)F)C(F)(F)F)s1 | 17.8µM* | u | 3.6% | -3.2% | 0.1% | 11.7%[12.7 µM]
COC(=O)NC(c1cccc(C)c1)[C@]1(C(C)=O)CCCC1=O (stereo not given in full) | 0.6%[13.5 µM] | x | 28.7% | x | x | x
Cc1ccc(C(=O)NCC(=O)OCCCOC(=O)CNC(=O)c2ccc(C)c(C)c2)cc1C | x | x | x | x | x | -12.3%[12.7 µM]
Nc1c(/C=C2/C=CC(=O)C(O)=C2)c(=O)nc2sc(CC(=O)N3CCCC3)nn12 | x | x | -27.8% | x | -13.9% | 35.5µM*
COc1cc(C2C=C(c3cccs3)Nc3ncnn32)cc(OC)c1OC (stereo not given) | u | u | -5.4% | u | 3.5% | 31.6µM*
COc1cccc(CNC(=O)[C@@H](C)N2C(=O)N3CCc4c([nH]c5ccc(OC)cc45)C3(C)C2=O)c1 (stereo not given in full) | x | x | 11.1% | x | 5.2% | -11.7%
